Results on ten molecules are retold here after PubChem BioAssay (Tox21).

The nature of experiment [1]: qHTS assay to identify small molecule agonists of the peroxisome proliferator-activated receptor delta (PPARd) signaling pathway - cell viability counter screen (AID 743211). Note: nearly all actives have a fitted effect of over 55% in size. Note: potency is the fitted concentration of half-maximal effect. An outline of the steps:
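Viability was measured as CellTiter-Glo luminescence (30 min, room temperature) in the same wells as the beta-lactamase readout. GeneBLAzer PPARd UAS-bla HEK293H cells received compound after 5 h plating and were incubated 17 h at 37 C.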

Experiment [2] has as its target Peroxisome proliferator-activated receptor delta (Homo sapiens) (UniProt Q03181). Description: qHTS assay to identify small molecule agonists of the peroxisome proliferator-activated receptor delta (PPARd) signaling pathway (AID 743212; calls by dose curve; note: % is set by controls: 0 for no effect and ±100 for the full control effect). Put shortly:
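GeneBLAzer PPARd UAS-bla HEK293H cells (beta-lactamase reporter under UAS control), plated and rested 5 h at 37 C, then exposed to compounds in DMSO at 37 C; LiveBLAzer B/G FRET substrate added, 2 h room temperature, fluorescence read.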
A general note: Quantitative high-throughput screening tests each substance at several concentrations.

The nature of experiment [3]: qHTS assay to identify small molecule antagonists of the peroxisome proliferator-activated receptor delta (PPARd) signaling pathway - cell viability counter screen (AID 743213). Note: nearly all actives have a fitted effect of over 50% in size. Note: potency is the fitted concentration of half-maximal effect. An outline of the steps:
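HEK293H cells with the PPARd UAS-bla reporter, co-treated 17 h at 37 C with compounds and L165041 (300 nM final), were lysed with CellTiter-Glo. Luminescence indicated viable cell content.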

Experiment [4] has as its target Peroxisome proliferator-activated receptor delta (Homo sapiens) (UniProt Q03181). Description: qHTS assay to identify small molecule antagonists of the peroxisome proliferator-activated receptor delta (PPARd) signaling pathway (AID 743215; active = well fitted inhibition curve with a large enough effect in the signal ratio in the repeat runs, not every such curve was filed as active; the % refers to the signal ratio;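 note: cells stimulated with agonist L165041 at 300 nM final during compound exposure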; note: potency is the fitted concentration of half-maximal effect). Put shortly:
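Read-out is beta-lactamase FRET fluorescence, measured 2 h after substrate addition at room temperature. Beforehand, UAS-bla HEK293H cells carrying the PPARd reporter were exposed to compounds with L165041 at 300 nM final for 17 h at 37 C.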

Experiment [5] is described as follows: qHTS assay to identify small molecule agonists of the farnesoid-X-receptor (FXR) signaling pathway - cell viability counter screen (AID 743218). Note: % is set by controls: 0 for no effect and ±100 for the full control effect; nearly all actives have a fitted effect of over 45% in size. An outline of the steps:
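HEK 293T FXR-bla cells; 5 h pre-incubation, 16 h compound exposure at 37 C; LiveBLAzer substrate 2 h RT, then CellTiter-Glo 30 min RT, luminescence.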

Experiment [6] can be described thus: qHTS assay to identify small molecule antagonists of the farnesoid-X-receptor (FXR) signaling pathway - cell viability counter screen (AID 743221; active = well fitted cell-killing curve with a large enough effect in the repeat runs, not every such curve was filed as active; note: nearly all actives have a fitted effect of over 50% in size; note: potency is the fitted concentration of half-maximal effect). Put shortly: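 Cytotoxicity counter screen run in the FXR-bla reporter wells: HEK 293T cells exposed to compound with 50 uM (final) chenodeoxycholic acid for 16 h, 37 C, then viability measured by CellTiter-Glo luminescence after 30 min, room temperature.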

For experiment [7], the target named is Vitamin D3 receptor (Homo sapiens) (UniProt P11473). Description: qHTS assay to identify small molecule agonists of the vitamin D receptor (VDR) signaling pathway (AID 743222; calls by dose curve; note: % is set by controls: 0 for no effect and ±100 for the full control effect). Put shortly:
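VDR-bla cells, 2,000/well; 4 h preincubation 37C; cpd (DMSO) 16 h; LiveBLAzer B/G substrate 2 h RT; fluorescence intensity read.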

Experiment [8] has the same target. Put plainly: qHTS assay to identify small molecule antagonists of the vitamin D receptor (VDR) signaling pathway (AID 743223; active = well fitted inhibition curve with a large enough effect in the signal ratio in the repeat runs, not every such curve was filed as active; the % refers to the signal ratio; note: potency is the fitted concentration of half-maximal effect). Put shortly: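 Antagonist mode: compound added to VDR-bla cells alongside agonist 1alpha,25-dihydroxyvitamin D3 (3 nM final), incubation 16 h at 37C. Read-out is LiveBLAzer FRET fluorescence, 2 h at room temperature.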
The nature of experiment [9]: qHTS assay to identify small molecule antagonists of the vitamin D receptor (VDR) signaling pathway - cell viability counter screen (AID 743225). Note: nearly all actives have a fitted effect of over 50% in size. Note: potency is the fitted concentration of half-maximal effect. An outline of the steps: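 Cytotoxicity counter screen read by CellTiter-Glo luminescence (30 min, room temperature) in the same wells as the VDR-bla antagonist readout. HEK 293T VDR-UAS-bla cells had 16 h at 37C with compound and 3 nM (final) 1-alpha,25-dihydroxyvitamin D3, then 2 h with FRET substrate.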

Experiment [10] can be described thus: qHTS assay to identify small molecule agonists of the endoplasmic reticulum stress response signaling pathway - cell viability counter screen (AID 1159517; calls by dose curve; note: nearly all actives have a fitted effect of over 50% in size; note: potency is the fitted concentration of half-maximal effect). Put shortly: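 Luminescence readout: CellTiter-Glo, 30 min RT, same wells as the ESRE-bla reporter read. HeLa ESRE-bla, 1,500 cells/well, o/n 37 C; cpd 5 hr 37 C/5% CO2.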
For experiment [11], the target named is Nuclear receptor ROR-gamma (Homo sapiens) (UniProt P51449). Description: qHTS assay to identify small molecule antagonists of the retinoid-related orphan receptor gamma (ROR-gamma) signaling pathway (AID 1159521; note: nearly all actives have a fitted effect of over 50% in size; note: potency is the fitted concentration of half-maximal effect). Put shortly: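 Antagonist read-out: drop in luminescence (ONE-Glo) from an RORE-LUC reporter in CHO cells with doxycycline-inducible ROR-gamma; 2 hr compound pretreatment, 1 uM doxycycline, 16 hr incubation at 37 C.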

The target in experiment [12] is Retinoic acid receptor RXR-alpha (Homo sapiens) (UniProt P19793). Description: qHTS assay to identify small molecule agonists of the RXR signaling pathway (AID 1159527; calls by dose curve; note: % is set by controls: 0 for no effect and ±100 for the full control effect; nearly all actives have a fitted effect of over 35% in size). Put shortly:
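Agonist-mode beta-lactamase reporter assay: HEK 293T RXR-alpha-UAS-bla cells treated 16 hr at 37 C with compounds, 9-cis retinoic acid as positive control. LiveBLAzer FRET substrate, 405 nm excitation, 460/530 nm emission.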

Experiment [13] deals with Bile acid receptor (Homo sapiens) (UniProt Q96RI1). Put plainly: qHTS assay to identify small molecule agonists of the farnesoid-X-receptor (FXR) signaling pathway (AID 743220; active = well fitted activation curve with a large enough effect in the signal ratio in the repeat runs, not every such curve was filed as active; the % refers to the signal ratio; note: % is set by controls: 0 for no effect and ±100 for the full control effect). An outline of the steps:
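Beta-lactamase reporter under UAS control in GeneBLAzer FXR HEK 293T cells (5000/well) measured with LiveBLAzer FRET substrate after 2 h at room temperature. Compound exposure lasted 16 h at 37C.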

Experiment [14] is described as follows: qHTS assay to identify small molecule agonists of the vitamin D receptor (VDR) signaling pathway - cell viability counter screen (AID 743224). Note: nearly all actives have a fitted effect of over 50% in size. Note: potency is the fitted concentration of half-maximal effect. Put shortly: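 Luminescence from CellTiter-Glo, read after 30 min at room temperature, reports viability of VDR-bla cells treated with compounds for 16 h at 37C in the wells used for the beta-lactamase FRET read.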

The nature of experiment [15]: qHTS assay to identify small molecule agonists of the AP-1 signaling pathway (AID 1159526; calls by dose curve; note: % is set by controls: 0 for no effect and ±100 for the full control effect).
Experiment [16] is described as follows: qHTS assay to identify small molecule agonists of the AP-1 signaling pathway - cell viability counter screen (AID 1159525; calls by dose curve; note: nearly all actives have a fitted effect of over 55% in size; note: potency is the fitted concentration of half-maximal effect). Put shortly: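 ME-180 AP-1-bla, 2500 cells/well, Opti-MEM + 0.5% dialyzed FBS; overnight 37 °C; cpd 15-pt titration, 5 h 37 °C; CellTiter-Glo 30 min RT; luminescence read; normalised to TOAB and DMSO controls.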
A short description of experiment [17]: qHTS assay to identify small molecule agonists of the RXR signaling pathway - cell viability counter screen (AID 1159529). Note: nearly all actives have a fitted effect of over 50% in size. Note: potency is the fitted concentration of half-maximal effect. Put shortly: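 CellTiter-Glo luminescence gave viability in the wells also read for beta-lactamase. Cells (RXR-alpha-UAS-bla HEK 293T, 2% charcoal-stripped FBS medium) had 5 hr plating, then 16 hr compound exposure at 37 C; tetraoctyl ammonium bromide served as positive control.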

Experiment [18] has as its target Bile acid receptor (Homo sapiens) (UniProt Q96RI1). Put plainly: qHTS assay to identify small molecule antagonists of the farnesoid-X-receptor (FXR) signaling pathway (AID 743217; active = well fitted inhibition curve with a large enough effect in the signal ratio in the repeat runs, not every such curve was filed as active; the % refers to the signal ratio; note: % is set by controls: 0 for no effect and ±100 for the full control effect). Put shortly:
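HEK 293T FXR-UAS-bla, 5000 cells/well; compound + CDCA 50 uM final; 16 h, 37 °C; B/G FRET substrate 2 h RT; fluorescence.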

Records with an inconclusive call do not appear. Values without a mark were called inactive. Active and inactive are the calls of the source. Unless noted, calls come from the whole dose curve; as a rule, active = well fitted curve in the direction sought with a large enough effect in the repeat runs; inconclusive = weak or mixed curves; inactive = no such curve, though single readings can be large; an effect the other way counts as inactive or inconclusive.

Sequence of Bile acid receptor (Homo sapiens) (Q96RI1 whole entry, looked up): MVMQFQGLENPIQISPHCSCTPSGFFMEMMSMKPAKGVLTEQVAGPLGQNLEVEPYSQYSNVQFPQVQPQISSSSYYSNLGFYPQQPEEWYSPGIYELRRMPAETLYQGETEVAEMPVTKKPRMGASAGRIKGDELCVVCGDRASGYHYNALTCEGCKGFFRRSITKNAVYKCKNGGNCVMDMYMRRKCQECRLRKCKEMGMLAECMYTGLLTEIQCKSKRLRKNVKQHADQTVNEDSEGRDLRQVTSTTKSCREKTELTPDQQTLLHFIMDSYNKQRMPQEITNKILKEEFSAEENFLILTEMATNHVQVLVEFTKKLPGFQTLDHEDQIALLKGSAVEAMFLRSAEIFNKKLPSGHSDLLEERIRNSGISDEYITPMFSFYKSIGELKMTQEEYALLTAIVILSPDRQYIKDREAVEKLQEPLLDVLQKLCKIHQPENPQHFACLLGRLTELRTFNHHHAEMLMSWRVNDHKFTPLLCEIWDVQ
Sequence of Vitamin D3 receptor (Homo sapiens) (P11473 whole entry, looked up): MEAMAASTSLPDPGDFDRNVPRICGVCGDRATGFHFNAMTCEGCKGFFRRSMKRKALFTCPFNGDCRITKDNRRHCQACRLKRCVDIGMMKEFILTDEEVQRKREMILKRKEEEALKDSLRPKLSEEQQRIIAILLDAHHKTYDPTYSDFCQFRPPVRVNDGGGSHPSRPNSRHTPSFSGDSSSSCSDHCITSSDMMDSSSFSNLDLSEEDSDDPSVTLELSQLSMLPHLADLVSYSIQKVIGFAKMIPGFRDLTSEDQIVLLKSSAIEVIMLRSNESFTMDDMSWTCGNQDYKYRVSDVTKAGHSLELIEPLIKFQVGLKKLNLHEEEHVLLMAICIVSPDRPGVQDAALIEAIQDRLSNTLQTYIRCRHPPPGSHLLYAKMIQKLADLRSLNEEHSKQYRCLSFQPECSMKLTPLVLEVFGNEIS
Sequence of Peroxisome proliferator-activated receptor delta (Homo sapiens) (Q03181 whole entry, looked up): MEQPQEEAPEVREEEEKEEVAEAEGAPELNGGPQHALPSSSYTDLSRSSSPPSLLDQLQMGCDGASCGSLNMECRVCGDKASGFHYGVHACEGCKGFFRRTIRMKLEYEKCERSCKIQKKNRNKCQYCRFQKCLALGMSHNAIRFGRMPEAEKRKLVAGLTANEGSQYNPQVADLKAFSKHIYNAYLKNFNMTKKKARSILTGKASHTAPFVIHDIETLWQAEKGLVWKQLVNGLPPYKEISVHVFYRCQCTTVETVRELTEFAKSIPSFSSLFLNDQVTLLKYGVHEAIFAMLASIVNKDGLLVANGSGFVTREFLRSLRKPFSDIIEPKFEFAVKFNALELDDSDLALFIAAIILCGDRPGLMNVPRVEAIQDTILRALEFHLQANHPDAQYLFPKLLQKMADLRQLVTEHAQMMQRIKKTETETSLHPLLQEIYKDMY
Sequence of Retinoic acid receptor RXR-alpha (Homo sapiens) (P19793 whole entry, looked up): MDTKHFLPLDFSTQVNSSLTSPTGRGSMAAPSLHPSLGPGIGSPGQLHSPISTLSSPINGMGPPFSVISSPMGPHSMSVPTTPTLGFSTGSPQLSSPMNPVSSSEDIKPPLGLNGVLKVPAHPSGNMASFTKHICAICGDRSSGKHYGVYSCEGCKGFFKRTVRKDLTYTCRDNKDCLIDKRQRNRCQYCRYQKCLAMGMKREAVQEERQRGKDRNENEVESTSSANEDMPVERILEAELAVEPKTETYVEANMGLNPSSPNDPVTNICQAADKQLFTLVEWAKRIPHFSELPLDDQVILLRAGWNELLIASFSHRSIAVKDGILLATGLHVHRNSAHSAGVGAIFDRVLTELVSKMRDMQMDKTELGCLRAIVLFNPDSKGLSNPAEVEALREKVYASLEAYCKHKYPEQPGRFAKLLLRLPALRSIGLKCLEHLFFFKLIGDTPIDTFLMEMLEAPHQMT

Turning to `Oc1ccc(-c2ccccc2)c(Cl)c1`, the Potency entry in [1], in [3], in experiment [4], in experiment [5], in experiment [6] and in experiment [7] was “inactive” each time. In addition, the Potency entry in [8], in experiment [9], in experiment [10], in experiment [11] and in experiment [12] was “inactive” in each case. In experiment [2], the molecule was called inactive.

Take `NC(=O)c1nc(-c2cccc(-c3cc(F)ccc3OCC(F)(F)C(F)(F)F)c2)n[nH]1`: the Potency in experiment [1] is 49 µM (active); in [4], 54.9 µM (active); in experiment [14], 43.6 µM (active); in experiment [10], 61.6 µM (active); in experiment [11], 34.4 µM (active). Further, the Potency entry in experiment [13], in experiment [7] and in experiment [12] was “inactive” in each case.

Regarding `CCCSS/C(CCO)=C(\C)N(C=O)Cc1cnc(C)nc1N`, the Potency result in experiment [1], in experiment [3], in experiment [5], in experiment [6], in experiment [7] and in experiment [14] was “inactive” throughout. The Potency entry in experiment [10], in experiment [11] and in experiment [15] was “inactive” throughout.

`CN(C)c1ccc(N=NS(=O)(=O)O)cc1`: the Potency entry in experiment [5], in experiment [6], in experiment [14], in experiment [10] and in [15] was “inactive” each time.

`C=C(C)C(=O)OCCC[Si](Cl)(Cl)Cl`: the Potency entry in [1], in experiment [3], in [4], in experiment [6], in experiment [7] and in experiment [8] was “inactive” in each case. Besides, the Potency entry in experiment [9], in experiment [10], in [11], in experiment [16], in experiment [15] and in experiment [17] was “inactive” in each case. In experiment [2], the outcome was inactive.

Consider `CCCCCCCCCCCCCOP(=O)(O)O`, for which the result in [2] was inactive. For the same molecule, the Potency result in experiment [4], in [5], in experiment [6], in experiment [7], in [14] and in experiment [16] was “inactive” each time. Also, the Potency result in experiment [17] is “inactive”. Also, the Potency in experiment [10] was 30.9 µM (active).

Turning to `COc1cc(C(C)C)c2c(c1)S(=O)(=O)N(COc1cc(=O)n3cccc(OCCN4CCCCC4)c3n1)C2=O`, the Potency entry in [1], in [18], in experiment [5], in experiment [6], in [14] and in experiment [9] was “inactive” each time. Besides, the Potency entry in [10] is “inactive”. Also, the activity change, negative = inhibition in [11] is -4.73% [at 19 µM]. The viability change, negative = cytotoxic in experiment [16] was -17.4% [at 15.8 µM]. In experiment [15], the activation was 7.65% [at 15.8 µM]. Besides, the activity change, negative = cytotoxicity in experiment [17] was -5.15% [at 15.8 µM].

On to `S=C(SSSSSSC(=S)N1CCCCC1)N1CCCCC1`, for which the Potency in [3] is 0.382 µM (active); in experiment [14], 0.271 µM (active); in experiment [11], 0.239 µM (active); in experiment [17] it was 0.606 µM (active). Moreover, the Potency result in [13], in experiment [8] and in experiment [10] was “inactive” each time. In addition, in [16], the viability change, negative = cytotoxic is 2.16% [at 15.8 µM].

For the molecule `CCCCCCCCCCCCCC[n+]1ccccc1`, the Potency is 24.5 µM (active) in experiment [3]; 54.9 µM (active) in experiment [6]; 43.6 µM (active) in experiment [8]; 24.5 µM (active) in experiment [14]; 24.5 µM (active) in [9]; 17.4 µM (active) in [10]. The Potency was 49 µM (active) in experiment [16] and 12.3 µM (active) in experiment [17].

Turning to `C1CC(COCC2CO2)CCC1COCC1CO1` (stereo not drawn), the Potency result in [1], in experiment [3], in experiment [18], in experiment [5], in experiment [6] and in [7] was “inactive” each time. The Potency result in [10], in experiment [16] and in experiment [17] was “inactive” in each case. Besides, the call in [2] was inactive.
